A number with no mark means an inactive call. Results filed as inconclusive are left out. Active and inactive are the calls of the source. Unless noted, the call rests on the fitted dose curve; in most records, active means well fitted curve in the direction sought with a large enough effect in the repeat runs; inconclusive means weak or mixed curves; inactive means no such curve, though single readings can be large; an effect the other way counts as inactive or inconclusive.

Assay [1] is described as follows: qHTS assay for small molecule agonists of the p53 signaling pathway (AID 651631; calls by dose curve; further: nearly all actives have a fitted effect of over 15% in size; further: potency means the concentration at half of the fitted maximal effect). An outline of the steps:
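We treat p53RE-bla HCT-116 cells with compounds for 16 h at 37 °C, add LiveBLAzer B/G FRET substrate for 2 h at room temperature, and measure fluorescence intensity.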
(In qHTS, concentration-response curves come from the screen itself.)

A short description of assay [2]: qHTS assay for small molecules that induce genotoxicity in human embryonic kidney cells expressing luciferase-tagged ATAD5 (AID 651632). Further: nearly all actives have a fitted effect of over 15% in size. Summed up:
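HEK293T cells carrying a luciferase reporter tagged to ATAD5 were exposed to compound or DMSO vehicle for 16 hr at 37C, 5% CO2. Amplite was added, and after 30 min at room temperature luciferase activity was read as a marker of ATAD5 induction.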

The nature of assay [3]: qHTS assay for small molecule agonists of the p53 signaling pathway - cell viability (AID 651633; calls by dose curve; further: nearly all actives have a fitted effect of over 30% in size; further: potency means the concentration at half of the fitted maximal effect). Summed up:
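p53RE-bla cells were treated with compound for 16 hours at 37 C. Cytotoxicity was then measured as CellTiter-Glo luminescence after 30 min at room temperature.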

A short description of assay [4]: qHTS assay for small molecule disruptors of the mitochondrial membrane potential (AID 720635). Further: potency means the concentration at half of the fitted maximal effect. An outline of the steps: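 HepG2 cells exposed to compound 1 hr at 37C, then Mito-MPS dye 30 min. Ratio read of aggregate (540/590 nm) versus monomer (490/535 nm) fluorescence.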
A short description of assay [5]: qHTS assay to test for compound auto fluorescence at 590 nm (red) in HepG2 cells (AID 720674). An outline of the steps:
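Seeding: 2,000 HepG2 cells/well, MEM/10% FBS, overnight 37 C. Dosing: compound vs DMSO. Incubation: 1 hr, 37 C, 5% CO2. Read: fluorescence 540 ex/590 em, Rose Bengal sodium as red reference.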

Assay [6] can be described thus: qHTS assay to test for compound auto fluorescence at 535 nm (green) in HepG2 cells (AID 720675).
The nature of assay [7]: qHTS assay to test for compound auto fluorescence at 460 nm (blue) in HEK293 cells (AID 720678). An outline of the steps: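 Auto fluorescence in the blue band was quantified as triamterene equivalency. HEK293 cells were seeded at 2,000/well, dosed after a 4-5 hr attachment, and kept overnight at 37C before the 405/460 nm reading.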
Assay [8] in a line: qHTS assay to test for compound auto fluorescence at 590 nm (red) in HEK293 cells (AID 720679). An outline of the steps: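 Autofluorescence equivalency to Rose Bengal sodium, 540/590nm, in HEK293 cells exposed overnight to 23 nL compound per well.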
Assay [9] can be described thus: qHTS assay to test for compound auto fluorescence at 460 nm (blue) in HEK293 cell free culture (AID 720681). An outline of the steps: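 Compounds were added to cell-free DMEM with 10% FBS and fluorescence read directly. The blue channel used 405 nm excitation and 460 nm emission, with triamterene as the reference fluorophore.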
Assay [10] can be described thus: qHTS assay to test for compound auto fluorescence at 590 nm (red) in HEK293 cell free culture (AID 720683). An outline of the steps:
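Cell-free wells of DMEM with 10% FBS received compound, and intrinsic fluorescence was read at excitation/emission 540/590 nm. Values expressed as equivalence to Rose Bengal sodium.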

Assay [11] can be described thus: qHTS assay to test for compound auto fluorescence at 590 nm (red) in HepG2 cell free culture (AID 720684). Summed up:
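Compound was pinned into wells holding MEM with 10% FBS and no cells, and red fluorescence was read at Ex/Em 540/590 nm. Signal is expressed as auto fluorescence equivalency relative to Rose Bengal sodium.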

Assay [12] is described as follows: qHTS assay to test for compound auto fluorescence at 460 nm (blue) in HepG2 cell free culture (AID 720685). An outline of the steps: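 Compound (23 nL) or DMSO pinned into cell-free MEM with 10% FBS; blue fluorescence read at 405/460 nm excitation/emission, expressed as auto-fluorescence equivalency to triamterene.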
A short description of assay [13]: qHTS assay to test for compound auto fluorescence at 535 nm (green) in HepG2 cell free culture (AID 720686).
Assay [14] in a line: qHTS assay to test for compound auto fluorescence at 460 nm (blue) in HepG2 cells (AID 720687). An outline of the steps: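 HepG2 cells in MEM with 10% FBS, attached overnight at 37 C, were exposed to compound or DMSO for 1 hr at 37 C, 5% CO2. Blue fluorescence was read at 405/460 nm, with triamterene as reference fluorophore.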
Assay [15] in a line: qHTS assay for small molecule disruptors of the mitochondrial membrane potential - cell viability (AID 720634; calls by dose curve;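 further: human HepG2 liver cancer cells; series mostly up to about 83 µM; nearly all actives have a fitted effect of over 20% in size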). Summed up:
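HepG2 cells seeded overnight at 37 C, then exposed to compound or DMSO for 1 hr at 37 C, 5% CO2. m-MPI dye added, then CellTiter-Glo for 30 min at room temperature; viability read as ATP luminescence.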

Assay [16] in a line: qHTS assay to test for compound auto fluorescence at 535 nm (green) in HEK293 cells (AID 720680).
Assay [17] in a line: qHTS assay for small molecules that induce genotoxicity in human embryonic kidney cells expressing luciferase-tagged ATAD5 - cell viability (AID 651634; calls by dose curve; further: nearly all actives have a fitted effect of over 25% in size; further: potency means the concentration at half of the fitted maximal effect). Summed up: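 HEK293T cells expressing luciferase-tagged ATAD5 were exposed to compound or DMSO for 15.5 hr at 37C, 5% CO2. Viability was then read as live-cell protease activity by CellTiter-Fluor fluorescence after 30 min at 37C.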

Assay [18] concerns the target Glucocorticoid receptor (Homo sapiens) (UniProt P04150). Description: qHTS assay to identify small molecule agonists of the glucocorticoid receptor (GR) signaling pathway (AID 720691; active means well fitted activation curve with a large enough effect in the signal ratio in the repeat runs, not every such curve was filed as active; the % refers to the signal ratio). An outline of the steps:
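GR-bla HeLa cells (beta-lactamase reporter under glucocorticoid response element) were plated 4 h at 37 C/5% CO2, given compounds in DMSO, and incubated 18 h at 37 C. LiveBLAzer B/G FRET substrate was added for 2 h at room temperature, then fluorescence intensity read.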

Assay [19] shares this target. Description: qHTS assay to identify small molecule antagonists of the glucocorticoid receptor (GR) signaling pathway (AID 720692; active means well fitted inhibition curve with a large enough effect in the signal ratio in the repeat runs, not every such curve was filed as active; the % refers to the signal ratio). Summed up:
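GR-bla HeLa cells (beta-lactamase reporter under glucocorticoid response element) were pre-plated 4 h at 37 C, treated with compounds plus 5 nM dexamethasone (final) for 18 h, then read by LiveBLAzer B/G FRET fluorescence after 2 h.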

The nature of assay [20]: qHTS assay to test for compound auto fluorescence at 535 nm (green) in HEK293 cell free culture (AID 720682). An outline of the steps:
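Green-channel intensity (Ex/Em 485/535 nm) was recorded from compound-treated wells containing only DMEM with 10% FBS. Fluorescein provided the equivalency standard.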
On the % scale 0 is the no-effect control and ±100 the full control effect.

Chain of Glucocorticoid receptor (Homo sapiens) (P04150 whole entry, looked up): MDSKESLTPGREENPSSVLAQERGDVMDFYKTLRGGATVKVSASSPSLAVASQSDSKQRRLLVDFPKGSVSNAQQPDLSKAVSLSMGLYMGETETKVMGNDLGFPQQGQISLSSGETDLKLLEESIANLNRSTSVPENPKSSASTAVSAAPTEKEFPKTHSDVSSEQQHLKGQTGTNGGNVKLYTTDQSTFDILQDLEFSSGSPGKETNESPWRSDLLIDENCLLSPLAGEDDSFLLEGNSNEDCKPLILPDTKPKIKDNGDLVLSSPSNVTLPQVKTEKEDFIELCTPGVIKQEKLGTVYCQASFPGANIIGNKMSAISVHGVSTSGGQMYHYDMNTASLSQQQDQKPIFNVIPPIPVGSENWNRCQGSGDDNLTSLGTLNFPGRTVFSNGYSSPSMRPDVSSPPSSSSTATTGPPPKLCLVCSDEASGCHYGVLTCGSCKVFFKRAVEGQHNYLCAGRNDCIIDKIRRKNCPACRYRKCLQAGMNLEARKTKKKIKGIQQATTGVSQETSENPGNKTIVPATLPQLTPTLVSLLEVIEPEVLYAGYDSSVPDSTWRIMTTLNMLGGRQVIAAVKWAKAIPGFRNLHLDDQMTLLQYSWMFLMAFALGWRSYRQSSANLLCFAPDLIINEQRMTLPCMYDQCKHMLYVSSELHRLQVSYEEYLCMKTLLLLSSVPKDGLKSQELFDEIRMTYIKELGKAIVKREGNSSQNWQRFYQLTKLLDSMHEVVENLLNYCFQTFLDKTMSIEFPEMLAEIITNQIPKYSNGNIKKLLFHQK

As to `O=C(CCc1ccc(O)cc1)c1c(O)cc(O)cc1O`, the Potency in assay [1] is 70.1 µM (active); in assay [4], 3.13 µM (active). For the same molecule, the Potency result in assay [2], in assay [3], in [7], in assay [9], in assay [12] and in assay [14] was “inactive” in each case. Besides, the outcome in [5], in assay [6], in assay [8], in [10], in [11] and in assay [13] was inactive.

As to `CC(C)=CCC1C(=O)N(c2ccccc2)N(c2ccccc2)C1=O`, the Potency in assay [1] is 15 µM (active); in assay [3] it was 21.1 µM (active). Further, the Potency entry in assay [2], in assay [15], in [9], in [12] and in assay [14] was “inactive” each time. In addition, the result in assay [5], in assay [6], in [8], in [16], in [10] and in assay [11] was inactive. Besides, in [13], the result was inactive.

With `CN1CCCN=C1COC(=O)C(O)(c1ccccc1)C1CCCCC1` (centres undefined), the Potency entry in assay [1], in assay [3], in assay [17], in assay [15], in assay [9] and in assay [12] was “inactive” throughout. Moreover, the Potency result in assay [14], in [18] and in [19] was “inactive” throughout. For the same molecule, the outcome in [5], in assay [6], in assay [8], in [16], in [10] and in assay [11] was inactive. Further, the call in assay [13] was inactive.

Consider `C=C(C)CCCC(C)CCO` (centres undefined), for which the Potency entry in assay [1], in assay [3], in assay [17], in [15], in assay [9] and in assay [12] was “inactive” each time. Further, the Potency result in assay [14] is “inactive”. Also, the molecule was classed as inactive in assay [5], in assay [6], in [8], in assay [16], in assay [10] and in assay [11]. Further, the result in assay [13] was inactive.

For `C[C@@H](O[C@H]1OCCN(Cc2n[nH]c(=O)[nH]2)[C@H]1c1ccc(F)cc1)c1cc(C(F)(F)F)cc(C(F)(F)F)c1`, the Potency in [1] was 29.8 µM (active); in assay [3], 23.7 µM (active); in assay [17], 23.7 µM (active). Besides, the Potency entry in assay [15], in assay [9], in assay [12] and in [14] was “inactive” each time. Moreover, the result in [5], in assay [6], in assay [8], in assay [16], in assay [20] and in [10] was inactive. The molecule was classed as inactive in [11] and in [13].

For the molecule `Cc1cccc(N(C)C(=S)Oc2ccc3c(c2)CCC3)c1`, the Potency result in assay [1], in assay [3], in [17], in [15], in [7] and in assay [9] was “inactive” each time. Moreover, the Potency entry in assay [12], in assay [14] and in assay [18] was “inactive” in each case. The molecule was called inactive in assay [5], in assay [6], in assay [8], in [16], in assay [20] and in [10]. The outcome in [11] and in [13] was inactive.

As for `CC(C)C=O`, the Potency result in assay [1], in assay [3], in assay [15], in assay [4], in [7] and in assay [9] was “inactive” each time. Moreover, the Potency entry in assay [12], in assay [14], in assay [18] and in [19] was “inactive” throughout. Moreover, the molecule was classed as inactive in assay [5], in assay [6], in assay [8], in assay [16], in [20] and in assay [10]. In addition, the result in assay [11] and in [13] was inactive.

Turning to `CCCCOc1ccc(OCCCN2CCOCC2)cc1`, the Potency entry in [1], in assay [2], in assay [3] and in [15] was “inactive” in each case. For the same molecule, the fluorescence, relative to Rose Bengal in [5] was -0.141% [at 18.6 µM]. Further, the fluorescence, % of fluorescein control was -0.0009% [at 18.6 µM] in [6] and -0.0254% [at 18.6 µM] in assay [13]. Further, the fluorescence, % of triamterene in [7] is -0.0611% [at 18.6 µM]. Also, the fluorescence, % of fluorescent control in assay [8] is -0.188% [at 18.6 µM]; in assay [9] it was -0.123% [at 18.6 µM]; in assay [10], -0.046% [at 18.6 µM]; in assay [12] it was -0.102% [at 18.6 µM]; in [14], -0.0756% [at 18.6 µM]. In assay [20], the activity change was 0.0858% [at 18.6 µM]. The fluorescence, % of Rose Bengal in assay [11] is 0.461% [at 18.6 µM].

`NC(=O)c1ccncc1`: the Potency result in assay [1], in assay [3], in [17], in [15], in assay [4] and in assay [7] was “inactive” throughout. Moreover, the Potency result in [9], in [12], in assay [14], in assay [18] and in assay [19] was “inactive” each time. In addition, the result in [5], in [6], in assay [8], in [16], in assay [20] and in assay [10] was inactive. Moreover, the outcome in assay [11] and in assay [13] was inactive.

On to `CC[N+](CC)(CCNC(=O)C(=O)NCC[N+](CC)(CC)Cc1ccccc1Cl)Cc1ccccc1Cl`, for which the Potency result in assay [1], in assay [3], in assay [17], in assay [15], in assay [4] and in assay [7] was “inactive” each time. The Potency entry in assay [9], in [12] and in [14] was “inactive” in each case. Moreover, the molecule was called inactive in [5], in [6], in assay [8], in [16], in assay [20] and in assay [10]. For the same molecule, the outcome in [11] and in assay [13] was inactive.

The record behind these values is PubChem BioAssay (Tox21).
